Over roughly 33,000 sequences, “E-score (-0.5 to 0.5)” has its median near -0.0014; the highest 2% begin near 0.25. The list comes from a sample in which the highest values are over-represented; it also holds similar and randomly drawn sequences.
molecular target: T1, Cad1 (UniProt P24813); assay: PBM E-score (8-mer binding enrichment) (E-score (-0.5 to 0.5)); higher = stronger / more preferred TF binding; details: protein concentration: 100 nM; construct: GST-full length
T1 sequence: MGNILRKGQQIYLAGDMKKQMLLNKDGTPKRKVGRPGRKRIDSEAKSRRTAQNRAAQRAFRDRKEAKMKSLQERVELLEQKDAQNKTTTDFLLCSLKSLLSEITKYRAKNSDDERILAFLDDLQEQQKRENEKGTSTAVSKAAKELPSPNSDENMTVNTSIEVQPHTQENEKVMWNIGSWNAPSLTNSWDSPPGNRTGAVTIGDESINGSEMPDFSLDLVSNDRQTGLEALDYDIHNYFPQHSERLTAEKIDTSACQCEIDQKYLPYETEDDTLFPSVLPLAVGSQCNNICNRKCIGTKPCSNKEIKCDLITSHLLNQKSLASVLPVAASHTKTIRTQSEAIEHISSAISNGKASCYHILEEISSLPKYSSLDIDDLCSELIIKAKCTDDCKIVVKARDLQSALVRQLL
Procedure: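 Universal 'all 10-mer' protein binding microarrays (Agilent AMADID 015681) probed with GST-tagged S. cerevisiae TFs (full-length or DBD) made by in vitro transcription/translation (PURExpress), about 100-200 nM. Bound TF was detected with fluorescent anti-GST. Each ungapped 8-mer (which stands for itself and its reverse complement) is scored by the PBM enrichment score (E-score), a modified Wilcoxon-Mann-Whitney statistic from -0.5 to +0.5, computed with the Universal PBM Analysis Suite. Scale: above 0.35 generally sequence-specific binding.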

Sequence | PBM E-score
CTTAAAGA | -0.0851
CACCTAAA | 0.0285
CACAAGTA | -0.0393
TGTGAAAA | 0.103
ACTGGAGG | 0.0173
AACTTGAA | 0.109
CTTTGTAA | 0.333
CAACGTTC | -0.009
CTATTTAA | -0.0377
TAGAACTA | 0.0157
GCGGTAGA | -0.0737
TGACCGCA | 0.0752
AGTTCATA | 0.101
TGGAGTAA | 0.149
AGCTCACG | -0.0493
GGCTTCAA | -0.139
AGATGGAG | -0.0255
CCCTCGAC | -0.0126
GGTGATTA | 0.236
AAATGATT | 0.261
GTTATCAA | 0.129
ATAAATTA | 0.364
AAACATAG | -0.0611
AATTAATG | 0.242
ATGACATA | 0.267

Sequence | PBM E-score
AAGAGCTG | 0.0198
TGTTGGAA | 0.192
AGCGGGCC | -0.0503
CCCGGAAA | 0.134
CGGACGAC | -0.0294
GTTCGAAA | 0.241
CGCAGACA | 0.122
CGCGCTTC | 0.0321
ATTGCGCC | -0.061
TACAGTAA | 0.0528
GGCGCAGA | 0.00055
TACCCAGA | 0.109
ATCATAAG | 0.0855
ATAAATTG | 0.253
ACTCGTAG | -0.103
AATTGATA | 0.206
CAATAACA | -0.0158
AGAGTTGG | -0.0857
GTTCGTAA | 0.119
CAAACCGG | -0.0831
CCAGGGCG | -0.18
ACGCGCGC | 0.216
AAACATAC | -0.123
CTTACAAA | 0.372
GCAGTTAC | 0.128

Sequence | PBM E-score
ATATTACA | 0.347
GCCGCCGA | 0.277
AATCCGAT | 0.25
TAGAGTCA | -0.321
AACACGAT | 0.123
ATTTAATA | 0.316
CGCTGACC | 0.117
AGTACGCA | -0.129
AAAATATT | 0.192
CATTAATC | 0.153
GGACAGAA | 0.0717
GACAAGAA | 0.0396
GATAACTA | 0.1
AACTAAAG | 0.2
AGTTAAAA | 0.14
CGTCAGGC | -0.125
GCGCGCAC | 0.218
GAACGGAA | -0.0319
GAGCATCC | -0.169
AATCCGAA | -0.0355
CAGTATCA | 0.0166
CGCGTTCC | 0.132
CCGTCTAG | -0.128
AACATTAA | 0.127
AACTAATG | 0.283

Sequence | PBM E-score
ATAATCTA | 0.185
CACTAGAA | -0.0573
GCTCAGAC | -0.0381
ACATTTAA | 0.253
CGCTAGAG | -0.115
AAGAAGTA | 0.12
CATAGCGG | -0.142
ACGAATTA | 0.0763
AATATCGG | 0.183
AAATAGTT | 0.129
ATTCGCAC | 0.00983
ATTCCGGA | 0.254
TACTGCGA | 0.0327
GATTAACC | 0.02
ATATAAGA | 0.22
CCTTATCG | 0.0678
ATAATCCG | 0.119
ACGTACTC | -0.0542
GAGCTAGA | -0.178
CATAACTC | -0.0187
AAAGCGCA | -0.0636
GCAACAGC | -0.076
AATCGACC | -0.051
AATTGATC | -0.0161
ACCGGAAA | 0.135

Sequence | PBM E-score
CATCCTCG | 0.0642
CATTACGA | 0.0111
CGAGCTTC | 0.258
ACACGAAA | 0.257
GCAGCGGA | -0.0753
AAGTAAGA | -0.215
ACTACATA | 0.0142
ATGTAAGA | 0.227
AGACTTGA | -0.0266
CGATATTA | 0.352
GATTAGGA | -0.0959
ATTCAAGA | 0.0376
AACGAAAT | 0.303
ATTGCTAG | 0.014
ACTAAGCA | 0.181
ATAACGGA | 0.155
CATAACGG | -0.00107
CTTTAGTA | 0.174
TATTAGAA | 0.24
AAAATATC | 0.198
ACTCGAGT | 0.311
CAGGCTAA | -0.266
ACTGATTA | 0.265
CGCTTCTC | -0.0668
GCCGCGGC | 0.347

Sequence | PBM E-score
CTTAAGGA | 0.0352
ATTTCGAC | -0.0837
ATGCATCG | 0.114
GGCGACAC | 0.0142
ATGTGACA | 0.281
CGCGAAGC | 0.219
CGATCCGA | 0.251
AGCGGATA | -0.0234
ATATTAAG | 0.115
AAAAGAAC | 0.118
AGCGCTAA | 0.212
TACGCTGA | 0.275
ACAAACTC | 0.052
CGCTAGCA | -0.0293
ACTCTCGG | -0.0764
AATTTTAC | 0.282
CTTATTAA | 0.42
CCGTAATC | 0.143
AAATTATG | 0.255
GCTGACAA | 0.412
AAGACCTT | -0.0766
ATAAGCCA | 0.063
ATATTAAT | 0.368
ATAGATAA | 0.125
ACGGCGCG | 0.322

Sequence | PBM E-score
CATATTCG | 0.129
CAATCGCA | 0.00664
AATCATAC | 0.0986
AAATATAA | 0.247
CCTAGACC | -0.179
GCGGGTAC | 0.0345
GTGTAATA | 0.194
ACGGACCT | -0.0269
CTTCCGGA | 0.0325
GTTATTGA | 0.159
GCTTACTA | 0.426
AATTAAGA | 0.104
CTATGATA | 0.0824
CAATACTA | 0.0552
CCCACTCA | -0.193
ATTACATA | 0.296
CTTTCATC | 0.0102
CTCTAGTC | -0.388
AGTAATCA | 0.297
GCTGAACC | -0.0931
AAGTCGAC | 0.256
GCGGGCCC | -0.157
GGCTTCCC | -0.0469
TGCGGCCA | -0.03
TGGAACAA | 0.144

Sequence | PBM E-score
TACTAGTA | 0.273
GCTTCACA | -0.0729
ACTAGGAT | -0.0418
GACAAATA | 0.293
GCAAGAAC | 0.0479
ACCAACGT | 0.0535
AAATTAGT | 0.273
GTAATCAC | 0.229
CTTGCAAA | 0.105
CTTAGAGC | -0.0659
ATAAATAC | 0.252
AGATCCTG | -0.0555
AGAATTCA | 0.126
TTGGTAAA | 0.073
CATCCTGC | 0.0554
ATTACTCA | 0.325
ATTGAATA | 0.281
ACGAAAAT | 0.189
GATCAACA | 0.131
CAGTAGTC | -0.207
GCCGCAAC | 0.0201
CCCAAGAG | -0.132
GGAATCGA | 0.00927
CTCGCCAC | -0.0198
TCCGCGAA | 0.202

Sequence | PBM E-score
TAGTTATA | 0.068
CTCGCTCA | 0.138
CACTTAAC | 0.00927
CCAGGACA | 0.0769
CCAGTCGG | -0.238
AGATGAAA | 0.02
GACAAAGA | 0.276
CGCTGACG | 0.0393
GCTTAGCC | -0.148
GCGCGTCA | 0.0818
CTAGCCCC | -0.0928
AATTTATG | 0.229
ATTATGTA | 0.311
AGTATTAA | 0.0712
ACGTAAGA | 0.199
GATGATTA | 0.126
ATTTGCAA | 0.277
CAATACCG | -0.0276
GGGATGCA | -0.167

From the supplement of paper PMC3334620
